# Assay outcomes deposited in PubChem BioAssay by National Center for Advancing Translational Sciences (NCATS).
# Only some compounds are listed: those with a hit (about 18% of all), similar ones and a draw of the others.
# PLK1 PBD inh – qHTS for Inhibitors of PLK1-PDB (polo-like kinase 1 - polo-box domain): Primary Screen | Plk1 PBD binding of FITC phosphopeptide, fluorescence polarization | Potency, µM, most hits filed as inhibitors | actives 2.8% (n = 360,000) | AID 720504, 2013; also: series mostly up to about 57 µM; nearly all actives have a fitted effect of over 65% in size
# GCN5L2 inh – qHTS Assay for Inhibitors of GCN5L2 | Histone acetyltransferase KAT2A (Homo sapiens), Q92830 | GCN5L2 HAT assay, ThioGlo1 CoA-SH fluorescence | Potency, µM (doses to about 58.9 µM), usual class: inhibitors | actives 0.21% (n = 390,000) | AID 504327, 2011
# Target sequence (Q92830 whole entry, looked up): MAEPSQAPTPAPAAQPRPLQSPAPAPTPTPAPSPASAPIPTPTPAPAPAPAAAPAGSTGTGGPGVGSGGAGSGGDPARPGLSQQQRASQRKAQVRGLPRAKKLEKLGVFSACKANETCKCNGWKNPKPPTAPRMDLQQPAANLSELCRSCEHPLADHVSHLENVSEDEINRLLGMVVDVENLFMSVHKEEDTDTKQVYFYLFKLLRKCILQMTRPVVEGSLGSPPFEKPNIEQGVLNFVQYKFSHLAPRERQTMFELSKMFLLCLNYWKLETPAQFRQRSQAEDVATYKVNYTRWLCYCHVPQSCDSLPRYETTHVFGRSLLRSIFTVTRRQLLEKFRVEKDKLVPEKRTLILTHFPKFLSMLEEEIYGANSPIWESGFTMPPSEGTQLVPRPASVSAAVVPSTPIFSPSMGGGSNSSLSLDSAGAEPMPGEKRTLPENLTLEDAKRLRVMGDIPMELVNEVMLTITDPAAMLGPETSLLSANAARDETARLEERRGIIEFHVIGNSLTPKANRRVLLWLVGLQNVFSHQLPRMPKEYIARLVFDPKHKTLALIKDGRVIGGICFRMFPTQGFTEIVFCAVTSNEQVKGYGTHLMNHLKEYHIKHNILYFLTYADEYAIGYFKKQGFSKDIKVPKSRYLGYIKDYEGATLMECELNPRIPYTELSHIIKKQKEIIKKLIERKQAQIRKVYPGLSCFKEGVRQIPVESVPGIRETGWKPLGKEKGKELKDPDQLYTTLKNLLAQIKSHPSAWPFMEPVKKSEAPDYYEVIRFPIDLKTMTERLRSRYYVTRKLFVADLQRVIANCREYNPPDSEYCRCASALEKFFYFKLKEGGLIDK
#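 GCN5L2 (20nM final) in 50mM HEPES, 0.1mM EDTA pH 7.5, 0.01% Tween-20 was preincubated 15 min at room temperature with compound, then given ThioGlo1 (50uM), H3(1-25) peptide (75uM) and acetyl-CoA (70uM); CoA-thiol fluorescence (Ex340/Em540) was read at 0 and 20 min.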
# DT40 TDP1 no CPT – qHTS for Inhibitors of human tyrosyl-DNA phosphodiesterase 1 (TDP1): qHTS in cells in absence of CPT | Potency, µM (doses to about 46.2 µM), usual class: inhibitors | DT40 Tdp1-/- hTDP1 cells, no CPT, ATP luminescence, 48 h | actives 15% (n = 420,000); also: nearly all actives have a fitted effect of over 55% in size
#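 Chicken DT40 Tdp1-/- cells stably complemented with human TDP1 were seeded at 400 cells/well with DMSO in place of 20 nM camptothecin. After compound pinning, cells grew at least 48 hr at 37 °C; viability read by CellTiter-Glo luminescence.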
# TDP1 cell CPT – qHTS for Inhibitors of human tyrosyl-DNA phosphodiesterase 1 (TDP1): qHTS in cells in presence of CPT; chicken DT40 Tdp1-/-;hTDP1 cells + 20 nM CPT, ATP luminescence, 48 h; Potency, µM (top dose mostly 46.2 µM), hits mostly inhibitors; actives 12% (n = 420,000); AID 686979, 2013; also: nearly all actives have a fitted effect of over 55% in size
#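 Cell growth measured by CellTiter-Glo luminescence after a minimum 48 h, 37 C compound exposure with 20 nM CPT in Tdp1-knockout DT40 cells stably expressing hTDP1, seeded 400/well; qHTS titration format.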
# VDR inh – Inhibitors of the vitamin D receptor (VDR): qHTS | AID 504847, 2011 | VDR-SRC2-3 peptide fluorescence polarization, 2 h | actives 0.93% (n = 400,000) | Vitamin D3 receptor (Homo sapiens), P11473 | Potency, µM, usual class: inhibitors
#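 Reagent solutions, kept cold and dark, are dispensed first; compounds are then pinned in at 23 nl, plates briefly spun, and incubated 2 h at ambient temperature. Inhibition of VDR–SRC2-3 peptide binding is read by fluorescence polarization.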
# TDP1 block – qHTS Assay for Inhibitors of Tyrosyl-DNA Phosphodiesterase (TDP1); Tyrosyl-DNA phosphodiesterase 1 (Homo sapiens), Q9NUW8; recombinant TDP1, AlphaScreen DNA substrate cleavage; Potency, µM (top dose mostly 130 µM), usual class: inhibitors; actives 0.28% (n = 350,000); also: nearly all actives have a fitted effect of over 40% in size
#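 Enzyme-compound mixtures sat 15 min at room temperature, followed by a 5 min reaction with 15 nM final substrate and 10 min with AlphaScreen beads. Recombinant human Tdp1 was used at 1 nM final.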
# Hits are given with their value; n = inactive; u = inconclusive; x = no result given; [ ] = another dose, or the depositor's remark. Calls follow the shape of the dose curve; as a rule, active = well fitted curve in the direction sought with a large enough effect; inconclusive = small, poorly fitted or top-dose-only effect, or another doubt; inactive = no such curve, though single readings can be large; an effect the other way counts as inactive or inconclusive.
SMILES,PLK1 PBD inh,GCN5L2 inh,DT40 TDP1 no CPT,TDP1 cell CPT,VDR inh,TDP1 block
COCC1CCCN(C(=O)c2ccc(OC3CCN(Cc4ccccn4)CC3)cc2)C1 (centres undefined),n,n,n,n,n,n
O=C(Nc1cccnc1)c1ccc([N+](=O)[O-])s1,n,n,0.65µM,0.73µM,n,n
O=[N+]([O-])c1ccc(O)c(C=NNc2ccc(S(=O)(=O)O)cc2)c1,n,x,n,n,n,x
Cc1cc(NC(=O)CSCC(=O)OCc2nnc(-c3ccc(F)cc3)o2)no1,n,n,n,n,n,n
NC(=S)N/N=C/c1ccc(-c2ccc([N+](=O)[O-])cc2)o1,24µM,n,u,u,u,n
N#Cc1cccc(NC(=S)Nc2ccccc2)c1,13µM,n,n,n,n,n
CC1(C)Cc2nc(NC3CCCCC3)c(C#N)cc2CO1,n,n,23.1µM,u,n,n
CNC1C(O)C(O)C(CO)O[C@H]1OC1C(O[C@@H]2C(O)C(O)[C@@H](N=C(N)N)C(O)C2N=C(N)N)OC(C)[C@]1(O)C=O (some centres undefined),x,n,n,n,n,n
COc1ccc(-c2nc3scc(CCNS(=O)(=O)c4cccs4)n3n2)cc1,x,n,18µM,21µM,n,n
COc1ccc(C=NNc2ccc([N+](=O)[O-])cn2)cc1,n,x,n,n,n,x
COc1cccc(N2CC(NC(=O)CCCc3ccccc3)CC2=O)c1 (centres undefined),x,n,u,u,n,n
CC(C)c1ccc(C(=O)NC(=S)NCc2cccnc2)cc1,n,n,16.4µM,u,n,n
O=C(Nc1ccc(Cl)cc1)C1CCN(C(=O)c2ccco2)CC1,n,n,n,n,n,x
Cc1ccc(NC(=O)c2cnn3c2NC(c2ccccc2)=CC3c2ccccc2)cc1 (centres undefined),x,u,u,10µM,n,n
Cc1cc(C(=O)COC(=O)c2ccc(O)cc2O)c(C)n1-c1ccccc1,n,n,21µM,21µM,n,n
CCN(c1cc(C)cc(C)c1)S(=O)(=O)c1nnc(NC(=O)c2cccc(F)c2)s1,x,n,13µM,12µM,n,n
c1ccc(CSc2nc3ccccc3[nH]2)cc1,n,n,u,n,n,n
CCOC(=O)c1cnn(-c2cccc(F)c2)c1C1CCNCC1,x,n,n,n,n,n
COc1cc(-c2nnc(COC(=O)c3cc(C)no3)o2)cc(OC)c1OC,n,u,n,n,n,n
Cc1ccc(-n2nc(C)c(NC(=O)CCl)c2C)cc1C,n,n,8.2µM,8.2µM,n,n
CC(=O)N1c2ccc(S(=O)(=O)NCCC(=O)N(C)Cc3ccccc3)cc2CC1C (centres undefined),n,n,u,u,n,n
COc1ccc(C(C(=O)NC2CCCCC2)N(C(=O)CCl)c2ccc(OC)cc2)cc1 (centres undefined),n,n,1.5µM,1.8µM,n,n
CC(C)(C)OC(=O)N1CCC(c2c(C(=O)N3CCN(C(=O)c4ccco4)CC3)cnn2-c2cccc(F)c2)CC1,x,n,u,u,n,n
Cc1ccc(/C(=N\O)c2oc3c(C)c4oc(=O)cc(C)c4cc3c2C)cc1,n,n,16.4µM,18.4µM,n,n
Cc1ncc2c(c1CNC(=O)c1ccc3c(c1)OCO3)CCN(C(=O)c1cc3ccccc3o1)C2,x,x,u,n[9.04 µM],x,x
SMILES,PLK1 PBD inh,GCN5L2 inh,DT40 TDP1 no CPT,TDP1 cell CPT,VDR inh,TDP1 block
COc1ccc2sc3cccc(NCCN(C)C)c3c(=O)c2c1,n,x,10µM,13µM,x,x
N#CC1=C(S)N(c2ccccc2)C(c2ccc(-c3ccc(Cl)c(Cl)c3)o2)NC1=O (centres undefined),u,n,u,n,56µM,n
CCCCN(CC(=O)NCc1ccc(Cl)cc1)S(=O)(=O)c1ccc2c(c1)OCCO2,n,n,23µM,u,n,n
NS(=O)(=O)c1ccc(NC(=S)N2CCN(S(=O)(=O)c3ccc(F)cc3)CC2)cc1,x,n,x,x,x,n
CC(C)(C)c1nc2ccccc2c2nnc(SCC(=O)Nc3nccs3)n12,n,n,4.6µM,3.3µM,n,n
COC(=O)[C@@]12C[C@@H](CC(=O)NCCC(C)C)C(=O)N(CCc3ccc(OC)c(OC)c3)C1=CCC(C)(C)C2,n,x,21µM,u,x,x
CC(C)N(Cc1nc(-c2ccc(Cl)cc2)no1)C(=O)/C=C/c1ccccc1,n,n,u,u,n,n
CC(C)C(c1nnnn1Cc1ccc(F)cc1)N1CCN(Cc2ccc3c(c2)OCO3)CC1 (centres undefined),n,n,u,u,n,n
CCCNC(=O)c1cc(-c2ccco2)on1,n,n,9.2µM,9.2µM,n,n
Cc1ccc(S(=O)(=O)c2ccc(C)cc2)cc1,n,n,n,n,n,n
CCCC[n+]1c(/C=C/c2ccc(N(C)C)cc2)sc2ccccc21,x,x,0.1µM,0.025µM,x,x
CCOc1cc(CN2CCN(c3ccc(C(C)=O)cc3)CC2)ccc1OC,n,n,u,u,n,n
COc1ccc(C(=O)NCc2nc(-c3cccc(C)c3)no2)cc1OC,x,n,16.4µM,u,n,n
NC(=O)CSc1nc2ccc(NC(=O)COc3ccccc3Cl)cc2s1,x,n,u,u,n,n
COc1ccc2c(c1)/C(=N/N1C(=O)c3ccccc3C1=O)C(=O)N2,x,n,x,x,x,n
CCOc1nc(Nc2ccc(F)cc2)nc(N2CCN(c3ccc(OC)cc3)CC2)n1,n,u,15µM,u,n,n
CCc1nnc(NC(=O)CSc2nccn2-c2cccc(C)c2C)s1,n,n,8.2µM,16µM,n,n
COC(=O)C1=C(C)N(Cc2ccccc2)C(=NCc2ccc(OC)cc2)N[C@H]1c1ccccc1,n,n,8.2µM,7.31µM,n,n
COc1cccc2ccc(CC(O)(c3ccccc3)c3ccccc3)nc12,n,x,26µM,u,x,x
CC1C(=O)N(Cc2cn(CCC3OCCO3)nn2)CCS(=O)(=O)N1Cc1ccc(-c2ccc(Cl)cc2)cc1 (centres undefined),n,x,7.31µM,3.66µM,x,x
COCCNC(=S)N(C)[C@H]1C[C@H]2c3cc(Oc4ccccc4C)ccc3CCN2C(=O)[C@H]1[C@H](C)O,n,x,8.2µM,14.6µM,x,x
Cc1c(P(=S)(c2ccccc2)c2ccccc2)c2ccccc2n1CCc1ccccc1,x,x,x,x,x,n
Cc1cc(C(=O)N2CCCC(N3CCN(c4ccccc4C)CC3)C2)n(C)n1 (centres undefined),n,n,u,u,n,n
